The whole screen tested about 330,000 compounds, of which about 1,400 (0.42%) were called active.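 The calls were made as follows: active = at least 40% inhibition at 20 µM here, with at most 30% in a related deaminase screen; inactive = the rest.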 The sample as a whole holds a higher share of actives than the screen did.
molecular target: DNA dC->dU-editing enzyme APOBEC-3A (Homo sapiens) (UniProt P31941); experiment: APOBEC3A ssDNA deaminase inhibitors, primary screen, selectivity assay for APOBEC3G inhibitor project, biochemical, FAM/TAMRA oligo cleavage fluorescence (AID 493011); settings: recombinant A3A, FAM/TAMRA ssDNA deamination fluorescence; at 20 µM; active compounds read high;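 also: plate controls were A3A with DMSO for no effect and wells lacking A3A enzyme for full effect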
Sequence (P31941 whole entry, looked up): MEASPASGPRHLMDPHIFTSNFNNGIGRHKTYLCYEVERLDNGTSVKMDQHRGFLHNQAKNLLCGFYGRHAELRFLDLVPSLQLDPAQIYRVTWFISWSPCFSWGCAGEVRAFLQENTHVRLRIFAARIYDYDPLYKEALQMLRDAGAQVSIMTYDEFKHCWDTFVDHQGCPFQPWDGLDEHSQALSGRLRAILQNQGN

SMILES | inhibition
CCN(CC(=O)NCc1cccs1)c1nnnn1-c1ccccc1 | -3.14% (inactive)
CCN(C(=O)COc1cccnc1[N+](=O)[O-])C1CCS(=O)(=O)C1 (stereo unspecified) | 0.474% (inactive)
C/C(N)=C(/C#N)C(=O)COC(=O)C1CCN(C(=O)c2ccc(Cl)cc2)CC1 | -0.831% (inactive)
Cc1cnc(C(=O)OCC(=O)NCCCc2ccccc2)cn1 | -5.14% (inactive)
O=C(CN1CCN(S(=O)(=O)c2cc(Cl)ccc2Cl)CC1)c1ccc(O)c(O)c1 | -5.68% (inactive)
O=C(CN1C(=O)c2cccc3cccc(c23)C1=O)N1CCCCC1 | -1.16% (inactive)
CC1(C)Oc2ccc3ccc(=O)oc3c2/C(=C/NCCO)C1=O | 55.6% (active)
C[N+]1(CCNC(=O)/C=N/O)CCCCC1 | 54.1% (active)
CCN1C(=O)N[C@@H](c2ccccc2)C(C(=O)OC)=C1C | 4.12% (inactive)
O=C(COC(=O)c1ccccc1O)NCc1ccco1 | 32.8% (inactive)
C/C(Cn1nnc2ccccc21)=N\OC(=O)c1cc(F)c(F)cc1Cl | -2.44% (inactive)
COc1ccc(C(=O)NNc2cc(C)nc(NNC(=O)c3ccc(OC)cc3)n2)cc1 | 1.15% (inactive)
Cc1ccc(NC(=O)c2cc([N+](=O)[O-])ccc2Cl)c(O)c1 | 1.45% (inactive)
N#Cc1ccsc1NC(=O)CN1CCN(S(=O)(=O)c2cc(Cl)ccc2Cl)CC1 | 40.6% (active)
CCN(CC(=O)Nc1cc(Cl)ccc1C)C(=O)Cn1c(=O)cnc2ccccc21 | 10.7% (inactive)
CC(C)(C)C1CCC(C(=O)Nc2cccnc2)CC1 (stereo unspecified) | -2.44% (inactive)
CC(C)CNC(=O)C(=O)NCc1ccccc1 | 6.28% (inactive)
CC(CC(=O)C1C(C)C=CCC1(C)C)NNC(N)=O (stereo unspecified) | 0.901% (inactive)
CCN1C(=S)N[C@@H](CCc2ccccc2)[C@H](C(=O)OC)[C@H]1C | -3.49% (inactive)
CCn1c(SCC(=O)Nc2cccc(F)c2)nnc1-c1cc2cc(Br)ccc2o1 | 49.5% (active)
COc1cc(/C=N\Nc2ccc([N+](=O)[O-])cn2)ccc1OCC(=O)O | 71.8% (active)
CCC(=O)Nc1ccc(Nc2nc(Cl)nc(Nc3ccc(NC(=O)CC)cc3)n2)cc1 | -1.91% (inactive)
O=C(Oc1ccc(-c2nc(-c3ccccn3)no2)cc1)c1ccccc1 | 2.42% (inactive)

SMILES | inhibition
COc1ccc(CN(C)C(=O)c2cc(-c3ccc(C)cc3C)nc3ccccc23)c(OC)c1OC | -0.735% (inactive)
O=C(CNC(=O)c1ccc(Br)o1)Nc1ccccc1 | -8.36% (inactive)
S=C(Nc1cccnc1)Nc1ccccn1 | 63.4% (active)
CCS(=O)(=O)C1=NSC2=NC(=O)/C(=C\c3cc(C)n(-c4cccc(OC)c4)c3C)C(=N)N21 | -3.79% (inactive)
Cc1cc(C(=O)N/N=C/c2ccccn2)c2ccccc2n1 | -3.08% (inactive)
COCCCn1c(SCC(=O)NC2CCCC2)nnc1-c1ccccc1 | 0.169% (inactive)
O=C(COc1ccccc1)Nc1ccc(C(=O)N2CCCC2)cc1 | 0.542% (inactive)
CCN(CC)CCNCC(=O)Nc1ccc(Oc2ccccc2)cc1 | -4.52% (inactive)
N#Cc1ncc(C(F)(F)F)cc1Oc1cccnc1 | 60.4% (active)
COc1ccc(Cc2cc(-c3ccc(F)cc3)n[nH]c2=O)cc1 | -4.85% (inactive)
O=C(Cn1cnc2ccccc2c1=O)Nc1cccc(S(=O)(=O)N2CCCCC2)c1 | 2.51% (inactive)
COCCn1c(SCC(=O)N2CCCCCC2)nc2c(c1=O)SCC2 | -5.21% (inactive)
CCCN1C2=C(C(=O)CCC2)C(c2ccc(O)c(Br)c2)C2=C1CCCC2=O | 68.9% (active)
CCCCNC(=O)CCn1nc(-c2ccc(Cl)cc2)ccc1=O | -0.453% (inactive)
CCc1ccc(S(=O)(=O)Nc2cc3c(cc2N2CCCCC2)n(C)c(=O)c(=O)n3C)cc1 | -6.54% (inactive)
CC(=O)c1sc2nc(SCC(=O)N3CCCCC3)[nH]c(=O)c2c1C | 2.37% (inactive)
O=C(COC(=O)C1CCN(S(=O)(=O)c2ccc3c(c2)OCCO3)CC1)Nc1ccccc1OC(F)F | 3.88% (inactive)
COc1cccc(N2CCN(c3ccc4nnc(CCC(=O)N5CCN(C)CC5)n4n3)CC2)c1 | -4.98% (inactive)
CNc1ccc([N+](=O)[O-])cc1C(=O)O | 43.2% (active)
NS(=O)(=O)c1cc(C(=O)OCC(=O)NNC(=O)c2ccccc2)ccc1Cl | 76% (active)
C/C(=C\c1ccco1)CN1CCC(N2CCC(C(=O)N3CCOCC3)CC2)CC1 | -1.12% (inactive)
CCc1ccc(NC2Nc3cc(C)nn3S2)cc1 (stereo unspecified) | -0.183% (inactive)
Cc1ccc(CCCOC(=O)C[N+]2(C)CCCC2)cc1 | 29.9% (inactive)

From PubChem BioAssay AID493011 (Sanford-Burnham Center for Chemical Genomics, 2011)
